Measured values taken from PubChem BioAssay AID1159580 (chemical genetic matrix, 2015).
Where “and” joins values, the source holds several entries; their conditions need not be identical. Equal entries are not always repeated. Among all 5,500 compounds or so, about 2,000 (36%) were called active. Inconclusive results (about 18%) are left out. Rule as the data show it: active = normalized growth mostly below about 0.91 (no sharp cut-off); inconclusive = no clear call, values can overlap the other calls; inactive = mostly above about 0.92. This is one part of the list.

Assay: chemical genetic growth profiling, strain panel (AID 1159580);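 also: tested at 20 µM; growth read once vehicle control cultures reached saturation at 30 °C; 1 = growth at the plate median or of vehicle wells; lower values mean less growth of the strain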
Conditions: S. cerevisiae deletion strains, growth OD

Measured: normalized growth

Cc1c(C(N)=O)cc([N+](=O)[O-])cc1[N+](=O)[O-]
inactive: locus YAL021C, strain ccr4, hits give low values 0.995 | locus YAL026C, strain drs2, hits give low values 1.04 | locus YAL030W, strain snc1, hits give low values 1.01 | locus YBL061C, strain skt5, hits give low values 1.02 | locus YBR009C, strain hhf1, hits give low values 1.08 | locus YBR021W, strain FUR4, hits give low values 0.969 | locus YBR023C, strain chs3, hits give low values 1.03 | locus YBR171W, strain sec66, hits give low values 1.01 | locus YBR229C, strain ROT2, hits give low values 0.986 | locus YBR231C, strain swc5, hits give low values 0.996 | locus YBR279W, strain paf1, hits give low values 1.02 | locus YCL011C, strain gbp2, hits give low values 1.03 | locus YCL016C, strain dcc1, hits give low values 1.04 | locus YCL029C, strain bik1, hits give low values 0.977 | locus YCL061C, strain MRC1, hits give low values 1.03 | locus YCL069W, strain vba3, hits give low values 1.02 | locus YCR088W, strain abp1, hits give low values 1.01 | locus YDL005C, strain med2, hits give low values 1.02 | locus YDL035C, strain GPR1, hits give low values 0.994 | locus YDL040C, strain nat1, hits give low values 1.02 | locus YDL074C, strain BRE1, hits give low values 1.01 | locus YDL101C, strain DUN1, hits give low values 0.99 | locus YDL134C, strain PPH21, hits give low values 0.97 | locus YDL185W, strain tfp1, hits give low values 0.967 | locus YDL192W, strain arf1, hits give low values 0.966 | locus YDR001C, strain nth1, hits give low values 1.01 | locus YDR069C, strain doa4, hits give low values 0.997 | locus YDR101C, strain arx1, hits give low values 1 | locus YDR137W, strain rgp1, hits give low values 1.04 | locus YDR150W, strain NUM1, hits give low values 0.99 | locus YDR159W, strain sac3, hits give low values 0.991 | locus YDR162C, strain NBP2, hits give low values 0.994 | locus YDR195W, strain ref2 1.02 | locus YDR297W, strain sur2, hits give low values 1.01 | locus YDR318W, strain mcm21, hits give low values 0.983 | locus YDR334W, strain swr1, hits give low values 1.02 | locus YDR335W, strain msn5, hits give low values 1.03 | locus YDR388W, hits give low values 0.982 | locus YDR392W, strain spt3, hits give low values 1 | locus YDR502C, strain sam2, hits give low values 1 | locus YEL003W, strain gim4, hits give low values 1.03 | locus YEL037C, strain rad23, hits give low values 1.02 | locus YEL061C, strain CIN8 (second series), hits give low values 1.02 | locus YEL061C, strain CIN8, hits give low values 0.99 | locus YER015W, strain faa2, hits give low values 1.01 | locus YER016W, strain bim1, hits give low values 1.01 | locus YER110C, hits give low values 0.965 | locus YER111C, strain swi4, hits give low values 1.02 | locus YER155C, strain BEM2 (second series), hits give low values 0.978 | locus YER155C, strain BEM2, hits give low values 0.987 | locus YER167W, strain BCK2, hits give low values 0.99 | locus YFR010W, strain ubp6, hits give low values 1.03 | locus YGL078C, strain dbp3, hits give low values 0.98 | locus YGL086W, strain mad1, hits give low values 0.994 | locus YGL167C, strain pmr1, hits give low values 1.03 | locus YGL173C, strain kem1, hits give low values 1.01 | locus YGL227W, strain vid30, hits give low values 1.01 | locus YGL240W, strain doc1, hits give low values 1 | locus YGL248W, strain PDE1, hits give low values 1 | locus YGL253W, strain hxk2, hits give low values 1.02 | locus YGR078C, strain PAC10, hits give low values 1 | locus YGR135W, strain pre9, hits give low values 0.977 | locus YGR252W, strain gcn5, hits give low values 0.945 | locus YHR013C, strain ard1, hits give low values 1.07 | locus YHR027C, strain rpn1, hits give low values 1.02 | locus YHR030C, strain SLT2, hits give low values 0.98 and 1.04 | locus YHR079C, strain IRE1 (second series), hits give low values 0.984 | locus YHR079C, strain IRE1, hits give low values 1.04 | locus YHR094C, strain hxt1, hits give low values 0.977 | locus YHR129C, strain ARP1, hits give low values 0.993 | locus YHR142W, strain chs7, hits give low values 1.02 | locus YHR200W, strain rpn10, hits give low values 0.98 | locus YIL066C, strain RNR3, hits give low values 0.988 | locus YIL073C, strain SPO22, hits give low values 0.95 | locus YIL125W, strain kgd1, hits give low values 0.99 | locus YIR030C, strain dcg1, hits give low values 0.984 | locus YJL092W, strain hpr5, hits give low values 1.02 | locus YJL095W, strain BCK1 (second series), hits give low values 1.04 | locus YJL095W, strain BCK1, hits give low values 1.02 and 1.05 | locus YJL115W, strain asf1, hits give low values 1.03 | locus YJL129C, strain trk1, hits give low values 1.05 | locus YJL134W, strain LCB3, hits give low values 0.991 | locus YJL154C, strain vps35, hits give low values 1.01 | locus YJL164C, strain tpk1, hits give low values 1.06 | locus YJL166W, strain qcr8, hits give low values 1.02 | locus YJL168C, strain set2, hits give low values 0.979 | locus YJL187C, strain SWE1 (second series), hits give low values 0.999 | locus YJL187C, strain SWE1, hits give low values 1.01 | locus YJR043C, strain POL32, hits give low values 1.02
